Only a selection was taken, and hits are over-represented in it overall.
ROC1-CUL1 inh – inhibitors of human ROC1-CUL1 ubiquitin ligase activity | in vitro K48 di-Ub FRET, acceptor:donor ratio, 45 min | inhibition, % at 10 µM | hit rate 0.6% among 140,000 | AID 1347404, 2020; in the data active means inhibition above about 25%
Target sequence (P62877 whole entry, looked up): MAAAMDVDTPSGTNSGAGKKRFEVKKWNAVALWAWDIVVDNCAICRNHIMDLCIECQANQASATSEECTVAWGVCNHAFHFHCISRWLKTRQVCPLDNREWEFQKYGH
Target sequence (Q13616 whole entry, looked up): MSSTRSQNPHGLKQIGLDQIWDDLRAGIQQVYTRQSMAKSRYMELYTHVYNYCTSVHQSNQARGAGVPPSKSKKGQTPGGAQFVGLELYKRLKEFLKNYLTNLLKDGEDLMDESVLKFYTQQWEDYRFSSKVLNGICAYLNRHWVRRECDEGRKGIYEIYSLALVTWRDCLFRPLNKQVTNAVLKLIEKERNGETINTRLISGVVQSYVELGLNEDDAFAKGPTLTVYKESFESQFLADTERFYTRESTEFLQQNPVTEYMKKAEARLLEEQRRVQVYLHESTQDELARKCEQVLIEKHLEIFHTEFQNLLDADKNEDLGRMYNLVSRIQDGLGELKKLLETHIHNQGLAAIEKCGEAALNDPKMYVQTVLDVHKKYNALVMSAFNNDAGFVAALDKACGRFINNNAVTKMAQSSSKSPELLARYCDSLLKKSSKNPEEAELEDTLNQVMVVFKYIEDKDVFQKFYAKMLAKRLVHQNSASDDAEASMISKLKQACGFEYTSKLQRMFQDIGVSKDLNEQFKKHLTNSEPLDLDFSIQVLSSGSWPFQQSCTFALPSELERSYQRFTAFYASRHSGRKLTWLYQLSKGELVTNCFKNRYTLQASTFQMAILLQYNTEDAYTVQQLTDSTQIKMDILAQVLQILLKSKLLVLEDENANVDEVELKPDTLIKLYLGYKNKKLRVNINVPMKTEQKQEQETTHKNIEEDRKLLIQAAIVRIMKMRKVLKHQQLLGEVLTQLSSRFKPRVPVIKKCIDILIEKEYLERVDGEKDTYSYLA
* = called active by the depositor.

SMILES	ROC1-CUL1 inh
COc1ccc(C=C2C(=O)NC(=S)NC2=O)c(OC)c1	-2
CN(C)CC#CCN1C(=O)C2CC=CCC2C1=O (stereo not given)	1
Cc1cc(/C=C2\C(=O)NC(=O)N(Cc3ccccc3)C2=O)c(C)n1-c1ccc(Cl)c(C(=O)O)c1	36*
CCN1CCN(C(=O)Cc2c(F)cccc2Cl)CC1	5
COC(=O)c1ccc(C)c(NC(=O)CSC2c3ccccc3-c3ccccc32)c1	-4
CCOc1ccc(N2C(=O)/C(=C/c3cc(C)n(-c4ccc(S(N)(=O)=O)cc4)c3C)C(=O)NC2=S)cc1	28*
Cc1[nH]c2ccc(OC(F)(F)F)cc2c1CCNCc1cc(F)c(F)c(F)c1	-5
CN1C(=O)N(C)C(=O)C(Cl)(Cl)C1=O	33*
O=C1NC(=O)N(c2ccccc2)C(=O)/C1=C\c1ccccc1	-10
CCOc1cccc(NC(=O)OC2CN3CCC2CC3)c1 (stereo not given)	-5
O=C1C(=O)c2cccc3cccc1c23	1
O=C1C(=O)c2ccccc2-c2ccccc21	98*
COc1ccc(N2C(=O)/C(=C/c3cc(C)n(-c4ccc(C(=O)O)cc4C)c3C)C(=O)NC2=S)c(OC)c1	37*
O=C1C(=O)c2c3ccccc3cc3cccc1c23	-1
C=CC1CN2CCC1CC2[C@H](O)c1ccnc2ccc(O)cc12 (stereo not given in full)	-1
N#Cc1cc2c(nc1SCCC(=O)c1ccc(F)cc1)C1CCN2CC1	-7
Cc1ccc(C(=O)Nc2ccc(N3CCC(NC(C)Cc4cccnc4)CC3)cc2)c(C)c1 (stereo not given)	-1
CN1CCc2nc3c(c(N)c2C1)CCCN3C	-4
COc1ccc(C(=O)COC(=O)CCC(=O)Nc2ccc(Cl)cc2C(=O)c2ccccc2)cc1	-8
O=C(c1cccc(Cl)c1)C1CCCN(Cc2ccncc2)C1 (stereo not given)	8
C/C=C(\C)CN1CCC2(CCCN(C)C2=O)C1 (stereo not given)	10
COc1ccc(NP(=O)(Oc2ccccc2F)Oc2ccccc2F)cc1Cl	3
C=CCN1C(=O)/C(=C/c2cc(C)n(-c3cccnc3)c2C)C(=O)NC1=S	4
COc1cc(OC)cc(C2c3c(c4ccccc4oc3=O)OC(=N)C2C#N)c1 (stereo not given)	0
Cc1cccc(CC(C)NCCc2cc(=O)[nH]c(C)n2)c1 (stereo not given)	3
SMILES	ROC1-CUL1 inh
Cc1nc2ccccc2c(=O)n1-n1cccc1	-4
Cc1cccc(N2CCN(Cc3ccc(F)c(Br)c3)CC2)c1C	-2
O=C1NC(=S)N(c2cccc(F)c2)C(=O)/C1=C/c1ccc(Br)o1	94*
CC1=NP(=O)(Oc2ccc3ccccc3c2)NC(=O)C1 (stereo not given)	2
CC(C)(C)N(NC(=O)NC(c1ccc(Cl)cc1)P(=O)(Oc1ccccc1)Oc1ccccc1)C(=O)c1ccccc1 (stereo not given)	-5
N#CC(C#N)=Cc1csc2ccccc12	-15
CC(C)(C)c1ccc(CSc2nc3c(cc2C#N)N2CCC3CC2)cc1	1
Cc1cc(/C=C2\C(=O)NC(=S)N(c3cccc(Cl)c3)C2=O)c(C)n1-c1cc(C(=O)O)cc(C(=O)O)c1	55*
CCOC12C(=O)c3ccccc3N1C2c1ccccc1 (stereo not given)	1
Cc1csc(NC(=O)C23CC4CC(CC(C4)C2)C3)n1	7
CCC1(c2ccccc2)C(=O)N(C(=O)c2ccc(OC)cc2)C(=O)N(C(=O)c2ccc(OC)cc2)C1=O	6
Cc1ccc(C(N)P(=O)(Oc2ccccc2)Oc2ccccc2)cc1 (stereo not given)	-3
CN1CC[C@H]2[C@@H](C1)c1cc(Br)ccc1N2CC(F)(F)F	7
O=C1NC(=S)NC(=O)C1=Cc1ccccc1OCc1ccc(C(=O)O)cc1	-10
CN1C(=S)CN=C(c2ccccc2Cl)c2cc(Cl)ccc21	1
C=CCN1C(=O)/C(=C/c2ccc(Br)s2)C(=O)NC1=S	1
O=[N+]([O-])c1csc([N+](=O)[O-])c1I	3
OC(Nc1nc2ccccc2s1)C(Cl)(Cl)Cl (stereo not given)	4
COC(=O)OCC12CCC(O1)C1(C)C(=O)OCC21 (stereo not given)	56*
Cc1cccc2cc(C3Nc4ccccc4S3)c(Cl)nc12 (stereo not given)	-4
CSc1ccc(CN2CCN(Cc3ccccc3C)CC2)cc1	0
O=C1NC(=O)N(Cc2ccc(F)cc2)C(=O)/C1=C\c1ccoc1	76*
COCCn1c(-c2ccc(OC)cc2)cc(C(=O)O)c1C	-6
N#CC(C#N)=Cc1ccc([N+](=O)[O-])s1	27*
COC(=O)C1=C(C(=O)OC)C(C(C)=O)(C(=O)OC)N2CCc3ccccc3C12 (stereo not given)	4

Assay outcomes: PubChem BioAssay, Pan Lab, Icahn School of Medicine at Mount Sinai
